# Shown are actives, neighbours in structure and some others; about 3.3% of the full set was active somewhere.
# Tau fluor cs: counter-screen for tau fibril formation inhibitors; tau K18 P301L Alexa594 fluorescence, heparin fibrillization; Potency, µM (highest dose often 57.7 µM), for inactives: at the top dose activity change, negative = decrease; 280,000 compounds, 0.93% hits; further: potency means the concentration at half of the fitted maximal effect; on the % scale 0 is the no-effect control and ±100 the full control effect; nearly all actives have a fitted effect of over 55% in size
#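 Human K18 P301L tau (15 uM unlabeled plus 0.24 uM Alexa 594-labeled, final) in 100 mM sodium acetate pH 7 was mixed with compound and 20 uM heparin and incubated 6 hr at 37 C.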
# Tau fibril ThT: blocks human tau fibril formation measured by thioflavin T | P10636 | recombinant tau K18 P301L, heparin-induced fibrillization, ThT fluorescence | Potency, µM (titrated, usually from 57.4 µM), for the others: at the highest dose activity, negative = inhibition, hits mostly inhibitors | 270,000 compounds, 2.1% hits; further: potency means the concentration at half of the fitted maximal effect; on the % scale 0 is the no-effect control and ±100 the full control effect; nearly all actives have a fitted effect of over 55% in size
# Target sequence (P10636 561-689 P618L limits assumed): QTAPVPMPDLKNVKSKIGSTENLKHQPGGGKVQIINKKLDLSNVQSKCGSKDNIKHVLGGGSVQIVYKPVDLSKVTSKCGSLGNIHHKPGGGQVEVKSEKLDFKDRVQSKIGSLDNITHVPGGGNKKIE
#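 Fibril formation assay: tau K18 P301L at 15 uM with trace Alexa 594 label, heparin inducer 20 uM, pH 7 sodium acetate buffer, 37 C for 6 hr; endpoint ThT signal.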
# KinaseGlo FLuc: Kinase-Glo luciferase inhibition (counter-screen); Potency, µM (series often up to 38.3 µM), inactives show at the highest dose activity change, negative = inhibition, most hits filed as inhibitors; 200,000 compounds, 0.28% hits; Q27757; AID 1379; Kinase-Glo luciferase, ATP luminescence, 8 min; further: potency means the concentration at half of the fitted maximal effect; on the % scale 0 is the no-effect control and ±100 the full control effect; nearly all actives have a fitted effect of over 60% in size
#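 Kinase-Glo luciferase light output from ATP and luciferin was measured with 10 uM ATP, within the enzyme's linear range. Buffer: 50 mM imidazole pH 7.2, 50 mM KCl, 7 mM MgCl2, 0.01% Tween 20, 0.05% BSA; luminescence read after 8 min at ambient temperature.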
# NPSR antag: neuropeptide S receptor (human) antagonism, cAMP; AID 1461; Q6W5P4; 220,000 compounds, 1% hits; Potency, µM (titrated, usually from 38.3 µM), without a hit: top-dose activity change, negative = inhibition, actives largely listed as inhibitors; CHO-NPSR cells, cAMP TR-FRET, antagonist mode; further: potency means the concentration at half of the fitted maximal effect; on the % scale 0 is the no-effect control and ±100 the full control effect; nearly all actives have a fitted effect of over 50% in size
# Target sequence (Q6W5P4 whole entry, looked up): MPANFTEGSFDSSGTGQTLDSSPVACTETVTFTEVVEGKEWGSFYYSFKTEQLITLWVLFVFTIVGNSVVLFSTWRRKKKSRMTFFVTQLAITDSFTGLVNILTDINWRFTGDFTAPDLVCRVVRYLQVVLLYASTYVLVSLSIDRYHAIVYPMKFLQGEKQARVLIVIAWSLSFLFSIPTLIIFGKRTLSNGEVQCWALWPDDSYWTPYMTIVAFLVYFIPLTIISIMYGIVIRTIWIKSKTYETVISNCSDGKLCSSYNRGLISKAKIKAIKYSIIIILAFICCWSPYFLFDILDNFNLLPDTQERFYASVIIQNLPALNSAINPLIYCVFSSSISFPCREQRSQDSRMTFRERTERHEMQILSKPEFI
# Tau fibril FP: tau fibrillization inhibition (FP); 280,000 compounds, 0.39% hits; Potency, µM (doses to about 57.7 µM), inactives show at the top dose activity, negative = inhibition, actives largely listed as inhibitors; AID 1468; K18 P301L tau heparin fibrillization, Alexa594 FP, 6 h; further: potency means the concentration at half of the fitted maximal effect; on the % scale 0 is the no-effect control and ±100 the full control effect; nearly all actives have a fitted effect of over 55% in size
#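 Quantitative HTS format: compounds meet 15 uM recombinant K18 P301L tau and Alexa 594-tau tracer in 100 mM sodium acetate pH 7; 20 uM heparin triggers fibrillization at 37 C over 6 hr; FP gives the signal.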
# Tau fibril TEM: Inhibits human tau fibrillization. shares compounds with Tau fibril ThT. recombinant tau K18 P301L fibrillization, TEM grading; active compounds read high. fibril grade (0 = clumped fibrils, 4 = only tiny pieces) (concentration not given with the values). 45 compounds, 70% hits. AID 1719;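 active means compounds whose electron micrographs showed tau fibrils broken into shorter filaments or fragments, graded high on fibril breakup; inconclusive means micrographs gave an unclear fibril picture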
# tau fibril sed: tau fibrillization inhibition by sedimentation; inhibition, % at 100 µM; recombinant tau K18 P301L (four-repeat tau fragment), sedimentation SDS-PAGE densitometry; 110 compounds, 50% hits; shares compounds with Tau fibril ThT; AID 1720; in the data active means inhibition above about 40%; inconclusive means no clear call, values can overlap the other calls; inactive means below about 18%
# Starred values were filed as active, the others as inactive; ? = inconclusive; nt = no result shown; ! = not active in a repeat; [ ] = another dose, or the depositor's remark. Unless noted, the call rests on the fitted dose curve; in most records, active means well fitted curve in the direction sought with a large enough effect; inconclusive means small, poorly fitted or top-dose-only effect, or another doubt; inactive means no such curve, though single readings can be large; an effect the other way counts as inactive or inconclusive.
SMILES,Tau fluor cs,Tau fibril ThT,KinaseGlo FLuc,NPSR antag,Tau fibril FP,Tau fibril TEM,tau fibril sed
CCOC(=O)c1nn(-c2ccccc2)c(=O)c2c(NC(C)=O)scc12,-7%,2%,2%,-22%,-4%,nt,11
Nc1scc2c(C(=O)N3CCOCC3)nn(-c3ccccc3)c(=O)c12,nt,nt,nt,nt,nt,nt,89*
Nc1scc2c(CO)nn(-c3ccccc3)c(=O)c12,nt,nt,nt,nt,nt,nt,81*
CCc1cc(SC#N)cc(CC)c1NC(=O)CCl,-27%,3.5µM*,-2%,-24%,7.1µM*,nt,nt
Cc1ccc(-c2csc(=Nc3ccc(F)cc3)n2Cc2ccc3c(c2)OCO3)cc1C,-27%,-15%,nt,nt,4%,nt,nt
COc1ccc(C)c2sc(=NC(=O)c3ccc(C(C)=O)cc3)n(C)c12,-9%,?,nt,58%,-5%,nt,nt
COc1ccccc1-c1c(C)nn2c(N3CCN(c4ccccc4OC)CC3)cc(C)nc12,-15%,-13%,0%,?,0%,nt,nt
Cc1nc2ccccc2oc1=O,?,?,1%,nt,10%,nt,13
Nc1nc2cc(S(=O)(=O)NC3=NCCCCC3)ccc2s1,-25%,5µM*,nt,16%,?,2*,69*
S=c1[nH]c(-c2ccccc2)cn1/N=C/c1cccc2ccccc12,?,3.5µM*,2%,-32%,10%,nt,nt
O=Nc1ccc(NOC(=O)c2ccccc2Br)cc1,-27%,?,?,-17%,0%,nt,nt
CSc1nncc(/C(C)=N\Nc2cccc(C)c2)n1,-11%,?,-7%,-3%[46.1 µM],-8%,nt,nt
CCOCCCNc1nc2ccccc2n2c(CC)nnc12,-16%,?,nt,nt,?,nt,nt
CS(=O)(=O)c1ccc(C(O)C(CO)NC(=O)C(Cl)Cl)cc1 (stereo unspecified),-6%,-1%,-4%,nt,-5%,nt,nt
COC(=O)CSc1nc2ccc(NC(=O)CSc3nnnn3Cc3ccccc3)cc2s1,?,?,-2%,?,?,nt,18
O=C(OCc1cnc(Cl)s1)c1ccccc1Cl,-3%,-3%,-2%,-7%[46.1 µM],8%,nt,nt
CNC(=S)Nc1ccc(-c2nc3ccc(C)cc3s2)cc1,?,15%,-2%,-36%,?,nt,nt
O=S(=O)(c1ccc(NC(=S)N/N=C/c2ccc(N3CCOCC3)cc2)cc1)N1CCOCC1,?,?,-1%,2%,14%,nt,11
Cn1cccc1/C=C(/C#N)C(N)=S,-5%,?,1%,-20%,3%,nt,nt
CC(=O)N1CCN(c2ccc([N+](=O)[O-])cc2)CC1,10%[2.34 µM],1%,-1%,-11%,-10%,nt,nt
Cc1ccc(-c2nc3c4ccccc4n(Cc4cccc(Cl)c4)c(=O)n3n2)cc1,-21%,-12%,nt,nt,-17%,nt,nt
COc1ccc(C)c2sc(=NC(=O)c3ccccc3)n(C)c12,-18%,?,13µM*,4%[46.1 µM],-7%,nt,nt
CCOC(=O)C1CCC(CN(Cc2ccc(Cl)cc2)S(=O)(=O)c2ccc(F)c(C(=O)Nc3cccc(F)c3)c2)CC1 (stereo unspecified),-11%,-3%,nt,nt,?,nt,nt
CCOC(=O)c1nn(-c2ccccc2)c(=O)c2c(N)scc12,?,8.9µM*,-1%,1%[46.1 µM],?,2*,73*
Cc1ccc(N2C(S)=C(C#N)C(=O)NC23CCCCC3)cc1,-19%,?,0%,-3%,?,nt,nt
SMILES,Tau fluor cs,Tau fibril ThT,KinaseGlo FLuc,NPSR antag,Tau fibril FP,Tau fibril TEM,tau fibril sed
N/C(=N\OC(=O)/C=C/c1ccccc1)c1ccccn1,-3%,-9%,11µM*,-1%,-4%,nt,nt
CCOC(=O)c1ccc(S(=O)(=O)Nc2nc3cc(S(=O)(=O)NC4=NCCCCC4)ccc3s2)cc1,?,11µM*,0%,8%,16µM*,2*,68*
COc1cc(/C=N/N=C2/NC(=O)C(CC(=O)O)S2)ccc1OCc1ccc(Cl)cc1 (stereo unspecified),4%,-8%,1%,-15%,12%,nt,18
CN(C)c1ccc(-c2cc[nH]c(=O)c2N)cc1,nt,nt,nt,nt,nt,3*,68*
NC[C@@H](O)c1ccc(O)c(O)c1,-15%,?,-10%,nt,?,nt,18
CC1=NOC(=O)/C1=C/c1ccc(N(C)C)cc1,-22%,?,nt,-27%[46.1 µM],-6%,nt,nt
O=C(O)COc1ccc(OCCNC[C@H](O)COc2ccccc2)cc1,-5%,-4%,nt,nt,-5%,nt,nt
Cc1ccc(N2C(=O)SC(Cc3ccccc3)C2=O)cc1 (stereo unspecified),-24%,?,nt,26%,?,?,?
O=C(NCc1cccnc1)C1CCN(S(=O)(=O)c2cccs2)CC1,4.5µM*[quencher],4µM*,nt,-2%[46.1 µM],?,nt,13
COc1cc(NC(=O)CCc2c(C)nn(-c3ccc4nncn4n3)c2C)cc(OC)c1OC,2%,-1%,nt,nt,-1%,nt,nt
Cc1[nH]c2ccccc2c1N=Nc1ccc(F)cc1,14µM*[quencher],13µM*,0%,?,-2%,nt,nt
N/C(=N\OC(=O)c1ccc2ccccc2c1)c1ccccn1,-1%,-5%,11µM*,-1%,-6%,nt,nt
COC(=O)c1ccccc1NC(=O)CSc1nc2sc3c(c2c(=O)[nH]1)CCCC3,?,7.9µM*,nt,nt,14µM*,2*,58*
COc1ccc(-n2nc([N+](=O)[O-])c(=NCCc3ccc(C)cc3)n2O)cc1,?,?,nt,1%,14%,nt,nt
O=[N+]([O-])/C=C\c1ccc(N2CCCC2)c(F)c1,?,16µM*,-5%,-19%,-8%,nt,nt
Cc1cc2c(NC(=O)Nc3ccccc3)cccc2nn1,-25%,?,nt,15%,?,?,?
Cc1cc(C)c2c(=O)n(CC(=O)Nc3cccc(F)c3)sc2n1,-23%,14µM*,nt,-31%,14µM*,nt,nt
CC1(OC(=O)c2ccc(Cl)nc2)C(=O)C=C2C=C(c3ccsc3)OC=C2C1=O (stereo unspecified),-16%,?,-1%,nt,-4%,nt,nt
CC1CCN(S(=O)(=O)c2cc(C(=O)NCc3ccc(F)cc3)n(C)c2)CC1,-14%,-2%,nt,nt,1%,nt,nt
O=C(Cc1ccccc1)Nc1sc2c(c1C(=O)Nc1ccc(Cl)cc1)CCCC2,-24%,8.9µM*,nt,nt,?,2*,61*
O=C(O)CSc1cc(NS(=O)(=O)c2cccc([N+](=O)[O-])c2)c2ccccc2c1O,?,1.8µM*,nt,-25%,4µM*,4*,79*
CCOc1ccccc1NC(=O)CCc1c(C)nn(-c2ccc(N3CCCCC3)nn2)c1C,-10%,?,nt,nt,-7%,nt,nt
C=C1C2CC[C@]3(CCC4[C@@]5(C)CCC[C@@]4(CN(CCO)C5)[C@@H]3C2)[C@@H]1O (stereo partly specified),-3%,-10%,2%,nt,0%,nt,nt
COc1ccc2c(c1)c(CC(=O)N1CCOCC1)c(C)n2C(=O)c1ccc(Cl)cc1,-5%,-6%,-1%,-30%[46.1 µM],8%,nt,9

# Assay outcomes: PubChem BioAssay, National Center for Advancing Translational Sciences (NCATS)
